Laboratory results reported in the supplement of paper PMC4466140.

Assays:
Assay in all cases: SPOT peptide array binding signal intensity (averaged, normalized) (arbitrary units (background-subtracted, floor 0; scale differs between SH3 domains)); higher = stronger binding of the SH3 domain to the peptide
AgAbp1 = biological target: AgAbp1
In short: (§1)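 SH3 domains from four yeast species were expressed as GST fusions in E. coli BL21(DE3) and purified on glutathione Sepharose. Each was incubated at 10 μg/ml overnight at 4°C in TBS-based blocking buffer on cellulose membranes bearing synthetic 15-mer peptides, in which serines replaced cysteines. Bound protein was detected with anti-GST antibody, an HRP anti-mouse secondary and luminol, then imaged and quantified with Genespotter. The binding signal is the normalized, background-subtracted spot intensity averaged over replicates, in arbitrary units that are not the same from one domain to another.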

AgBbc1 = biological target: AgBbc1
In short: as §1

AgBem1-D1 = biological target: AgBem1-D1
In short: as §1

AgBzz1-D1 = biological target: AgBzz1-D1
In short: as §1

AgBzz1-D2 = biological target: AgBzz1-D2
In short: as §1

AgCyk3 = biological target: AgCyk3
In short: as §1

AgFus1 = biological target: AgFus1
In short: as §1

AgHof1 = biological target: AgHof1
In short: as §1

AgHse1 = biological target: AgHse1
In short: as §1

AgLsb1 = biological target: AgLsb1
In short: as §1

AgLsb4 = biological target: AgLsb4
In short: as §1

AgMyo5 = biological target: AgMyo5
In short: as §1

AgNbp2 = biological target: AgNbp2
In short: as §1

AgRvs167 = biological target: AgRvs167
In short: as §1

AgSho1 = biological target: AgSho1
In short: as §1

AgSla1-D1-D2 = biological target: AgSla1-D1-D2
In short: as §1

AgSla1-D3 = biological target: AgSla1-D3
In short: as §1

CaAbp1-D1 = biological target: CaAbp1-D1
In short: as §1

CaAbp1-D2 = biological target: CaAbp1-D2
In short: as §1

CaBbc1 = biological target: CaBbc1
In short: as §1

CaBem1-D1 = biological target: CaBem1-D1
In short: as §1

CaBzz1-D1 = biological target: CaBzz1-D1
In short: as §1

CaBzz1-D2 = biological target: CaBzz1-D2
In short: as §1

CaCyk3 = biological target: CaCyk3
In short: as §1

CaFus1 = biological target: CaFus1
In short: as §1

CaHof1 = biological target: CaHof1
In short: as §1

CaHse1 = biological target: CaHse1
In short: as §1

CaLsb1 = biological target: CaLsb1
In short: as §1

CaLsb4 = biological target: CaLsb4
In short: as §1

CaMyo5 = biological target: CaMyo5
In short: as §1

CaNbp2 = biological target: CaNbp2
In short: as §1

CaRvs167 = biological target: CaRvs167
In short: as §1

CaRvs167-3 = biological target: CaRvs167-3
In short: as §1

CaSho1 = biological target: CaSho1
In short: as §1

CaSla1-D1-D2 = biological target: CaSla1-D1-D2
In short: as §1

CaSla1-D3 = biological target: CaSla1-D3
In short: as §1

ScAbp1 = biological target: ScAbp1
In short: as §1

ScBbc1 = biological target: ScBbc1
In short: as §1

ScBem1-D1 = biological target: ScBem1-D1
In short: as §1

ScBzz1-D1 = biological target: ScBzz1-D1
In short: as §1

ScBzz1-D2 = biological target: ScBzz1-D2
In short: as §1

ScCyk3 = biological target: ScCyk3
In short: as §1

ScFus1 = biological target: ScFus1
In short: as §1

ScHof1 = biological target: ScHof1
In short: as §1

ScHse1 = biological target: ScHse1
In short: as §1

ScLsb1 = biological target: ScLsb1
In short: as §1

ScLsb2 = biological target: ScLsb2
In short: as §1

ScLsb3 = biological target: ScLsb3
In short: as §1

ScLsb4 = biological target: ScLsb4
In short: as §1

ScMyo3 = biological target: ScMyo3
In short: as §1

ScMyo5 = biological target: ScMyo5
In short: as §1

ScNbp2 = biological target: ScNbp2
In short: as §1

ScPex13 = biological target: ScPex13
In short: as §1

ScRvs167 = biological target: ScRvs167
In short: as §1

ScSho1 = biological target: ScSho1
In short: as §1

ScSla1-D1-D2 = biological target: ScSla1-D1-D2
In short: as §1

ScSla1-D3 = biological target: ScSla1-D3
In short: as §1

SpAbp1-D1 = biological target: SpAbp1-D1
In short: as §1

SpBbc1 = biological target: SpBbc1
In short: as §1

SpBzz1-D1 = biological target: SpBzz1-D1
In short: as §1

SpBzz1-D2 = biological target: SpBzz1-D2
In short: as §1

SpCyk3 = biological target: SpCyk3
In short: as §1

SpHof1 = biological target: SpHof1
In short: as §1

SpHof1-2 = biological target: SpHof1-2
In short: as §1

SpHof1-3 = biological target: SpHof1-3
In short: as §1

SpHse1 = biological target: SpHse1
In short: as §1

SpLsb1 = biological target: SpLsb1
In short: as §1

SpLsb4 = biological target: SpLsb4
In short: as §1

SpMyo1 = biological target: SpMyo1
In short: as §1

SpNbp2 = biological target: SpNbp2
In short: as §1

SpPex13 = biological target: SpPex13
In short: as §1

SpRvs167 = biological target: SpRvs167
In short: as §1

SpSla1-D1-D2 = biological target: SpSla1-D1-D2
In short: as §1

SpSla1-D3 = biological target: SpSla1-D3
In short: as §1

Measured: SPOT peptide array binding signal intensity

PELAPKREAPKPPAN
1: CaBem1-D1 | CaSla1-D3 | ScAbp1 | SpCyk3 | SpHof1-3
14: CaFus1
906: ScMyo5
4.5: ScSla1-D3
10: ScBzz1-D2
17: ScBbc1
1220: SpMyo1
560: AgMyo5
12: AgBzz1-D2
3.5: CaAbp1-D2
9: SpBzz1-D1
91: ScBzz1-D1
652: CaBzz1-D1
1.5: CaMyo5 | SpHof1-2
0.667: CaRvs167
73.2: CaBbc1
5: ScPex13 | SpAbp1-D1
1020: CaNbp2
2.5: AgHof1
≤ 0: AgBbc1 | AgCyk3 | AgHse1 | AgLsb1 | AgLsb4 | AgSho1 | AgSla1-D1-D2 | CaAbp1-D1 | CaCyk3 | CaHof1 | CaLsb1 | CaLsb4 | CaRvs167-3 | CaSho1 | CaSla1-D1-D2 | ScBem1-D1 | ScCyk3 | ScFus1 | ScHof1 | ScHse1 | ScLsb1 | ScLsb3 | ScLsb4 | ScRvs167 | ScSho1 | ScSla1-D1-D2 | SpBbc1 | SpLsb1 | SpLsb4 | SpNbp2 | SpPex13 | SpRvs167 | SpSla1-D1-D2 | SpSla1-D3
564: AgNbp2
0.5: AgAbp1 | AgFus1 | CaHse1 | ScLsb2 | SpBzz1-D2 | SpHof1
265: CaBzz1-D2
1310: ScMyo3
34.5: AgBzz1-D1
2.83: AgRvs167
1560: ScNbp2
7.5: AgBem1-D1 | SpHse1
3: AgSla1-D3

PPIPNAPLSPAPAVP
946: SpMyo1
0.5: SpBzz1-D2
1: SpCyk3 | SpHof1-2 | SpHof1-3
23: SpHse1
≤ 0: SpHof1 | SpLsb1 | SpLsb4 | SpNbp2 | SpPex13 | SpRvs167 | SpSla1-D1-D2 | SpSla1-D3

KTITLEVESSDTIDN
3: AgLsb4
≤ 0: AgBbc1 | AgBem1-D1 | AgBzz1-D1 | AgBzz1-D2 | AgCyk3 | AgFus1 | AgHof1 | AgHse1 | AgLsb1 | AgMyo5 | AgNbp2 | AgSho1 | AgSla1-D3 | CaAbp1-D1 | CaAbp1-D2 | CaBbc1 | CaBem1-D1 | CaBzz1-D1 | CaBzz1-D2 | CaCyk3 | CaFus1 | CaHof1 | CaHse1 | CaLsb4 | CaMyo5
0.5: AgAbp1 | CaLsb1
2: AgSla1-D1-D2
1.5: AgRvs167
